High-throughput results as filed in PubChem.
D2 PAM-1: HTS Assay for Positive Allosteric Modulators of the Human D2 Dopamine Receptor: Primary Screen for Potentiators. hit rate 0.34% among 340,000. D(2) dopamine receptor (Homo sapiens), P14416. potentiation, % at 10 µM. HEK293 T-REx D2, calcium flux, EC20 dopamine potentiation. AID 485347, 2010;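 active means potentiation over 3 SD above the plate norm, cut at about 30% in these data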; further: 0% is about no effect
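Using a no-wash calcium dye in inducible, force-coupled HEK293 Trex cells expressing D2, we tracked fluorescence each second for 180 s after compound, then for 180 s after EC20 dopamine to detect augmented signalling.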
D2 PAM-2: Beta-Arrestin HTS for Positive Allosteric Modulators of the Human D2 Dopamine Receptor: Potentiators | DiscoveRx D2 beta-arrestin cells, luminescence, 90 min; 100% = 57 uM dopamine signal | AID 624464, 2012 | hit rate 0.23% among 360,000 | potentiation, % (test concentration not listed); in the data active means potentiation above about 50%; inconclusive means mostly about 30% to 49%
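PathHunter beta-arrestin assay in DiscoveRx D2 cells. Compounds were added with an EC20 of dopamine (50 nM final) for 90 min at 37 deg C. Luminescence was read 1 h after detection reagent, with 57 uM dopamine as the EC100 control.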
D2 ag-1: Beta-Arrestin HTS for Positive Allosteric Modulators of the Human D2 Dopamine Receptor: Agonists | D(2) dopamine receptor (Homo sapiens), P14416 | DiscoveRx PathHunter D2 beta-arrestin, luminescence, 90 min; 100% = 57 uM dopamine signal | activation, % (concentration not given with the values) | hit rate 0.084% among 360,000; in the data active means activation above about 40%; inconclusive means between about 15% and that limit
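DiscoveRx PathHunter D2 beta-arrestin cells (2,100/well) attached overnight, then compound-stimulated 90 min at 37 C in HBSS/10 mM HEPES/0.1% Tween-20 buffer; beta-galactosidase complementation read by luminescence after 1 h at ambient temperature. Dopamine 57 uM final (EC100) as control.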
D2 ag-2: HTS Assay for Allosteric Agonists of the Human D2 Dopamine Receptor: Primary Screen for Agonists | hit rate 0.53% among 340,000 | HEK293 T-REx D2 cells, calcium flux agonist mode | activation, % at 2 µM | D(2) dopamine receptor (Homo sapiens), P14416;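 active means activation over 3 SD above normal in the single-dose calcium agonist read, cut at about 30% in these data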; further: 0% is about no effect
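Agonism is scored from calcium flux in a force-coupled, inducible HEK293 cell line expressing D2, read kinetically for 180 s after compound addition against dopamine controls.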
D2 antag: HTS Assay for Allosteric Antagonists of the Human D2 Dopamine Receptor: Primary Screen for Antagonists; D(2) dopamine receptor (Homo sapiens), P14416; HEK293 TREx D2 cells, calcium flux, dopamine EC80; inhibition, % at 10 µM; hit rate 2% among 340,000; in the data active means inhibition above about 30%; inactive means below that, where a call was filed; further: 0% is about no effect
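Calcium flux kinetic readout in an inducible HEK293 TREx D2 line plated overnight at 30 C. After 180 s compound exposure, an EC80 dopamine challenge follows with another 180 s kinetic read to detect antagonism.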
D3 arrestin ag: qHTS of D3 Dopamine Receptor Agonist: D3 Dopamine Receptor B-arrestin Agonist Confirmatory Assay | shares compounds with D2 ag-2 | DiscoveRx D3 beta-arrestin cells, luminescence, 90 min | Potency, µM (series often up to 76.9 µM), for the others: top-dose activation, actives largely listed as activators | hit rate 4% among 2,300 | AID 720506, 2013;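 further: potency means the concentration at half of the fitted maximal effect; 100% = dopamine control response; nearly all actives have a fitted effect of over 70% in size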
Target sequence (P35462 whole entry, looked up): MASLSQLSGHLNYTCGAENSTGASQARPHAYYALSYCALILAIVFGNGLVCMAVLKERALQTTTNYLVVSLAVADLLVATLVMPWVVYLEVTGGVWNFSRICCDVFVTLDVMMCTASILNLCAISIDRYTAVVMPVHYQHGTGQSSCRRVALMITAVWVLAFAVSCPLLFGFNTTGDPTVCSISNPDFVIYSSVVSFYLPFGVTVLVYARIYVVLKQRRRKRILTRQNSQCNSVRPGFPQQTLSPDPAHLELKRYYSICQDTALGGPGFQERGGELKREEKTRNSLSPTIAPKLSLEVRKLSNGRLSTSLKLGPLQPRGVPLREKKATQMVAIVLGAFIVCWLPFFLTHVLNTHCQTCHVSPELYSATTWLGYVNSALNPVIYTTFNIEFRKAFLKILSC
D2 ag-3: qHTS of D3 Dopamine Receptor Agonist: D2 Dopamine Receptor B-arrestin Agonist Counterscreen; shares compounds with D2 ag-2; DiscoveRx PathHunter D2 beta-arrestin, luminescence, 90 min; response scale: percent relative to full dopamine signal; Potency, µM (series often up to 76.9 µM), for inactives: top-dose activation, actives largely listed as activators; hit rate 5.9% among 2,300; AID 720507, 2013; further: potency means the concentration at half of the fitted maximal effect; % of control where 0% means no effect; nearly all actives have a fitted effect of over 70% in size
* = called active by the depositor; ? = inconclusive; · = no result given. Sampled rows, rich in hits. Any-hit rate of the full collection: about 2.4%. Unless noted, the call rests on the fitted dose curve; in most records, active means well fitted activation curve with a large enough effect; inconclusive means small, poorly fitted or top-dose-only effect; inactive means flat fitted curve, though single readings scatter.

SMILES	D2 PAM-1	D2 PAM-2	D2 ag-1	D2 ag-2	D2 antag	D3 arrestin ag	D2 ag-3
Nc1nc(CN2CCN(c3ccccc3)CC2)nc(Nc2ccc(Cl)cc2)n1	-24	?	43*	64*	77*	?	18µM*
CCOC(=O)c1c(C)oc2nc(C)nc(NCCc3ccc(SC)cc3)c12	4	·	·	1	·	·	·
COC(=O)c1ccc(Cl)cc1NC(=O)N(Cc1ccc(OC)cc1)C1CCN(C(C)=O)CC1	4	·	·	·	·	·	·
CCOC(=O)c1cccc(NC(=O)Cn2c(=O)nc(-c3ccccc3F)c3cc(Cl)ccc32)c1	5	·	·	1	·	·	·
CC(C(=O)Nc1ccc(OCc2ccccc2)cc1)N1CCCC1 (stereo not given)	-2	1	3	0	7	·	·
O=C1N=C(N2CCOCC2)S/C1=C/c1ccc(-c2ccc(F)cc2)o1	-21	6	?	55*	-5	3%	?
CC1=NN(C(N)=S)C(=O)C1N=Nc1ccccc1Cl (stereo not given)	6	-1	-6	1	-9	·	·
O=C(Nc1ccnn1C1CCN(Cc2cc3ccccc3[nH]2)CC1)C1CCOC1 (stereo not given)	-22	·	·	42*	28	-6%	0%
CCN1C(=O)[C@H]2[C@@H](c3ccc(C)cc3)N3C(=O)N(c4ccccc4)C(=O)[C@@]3(Cc3ccc(Cl)cc3)[C@H]2C1=O	5	-72	-1	2	4	·	·
Cc1[nH]n2c(=O)c3c(nc2c1-c1ccccc1)CCCC3	-18	-39	-3	3	-17	·	·
CCCc1nc(SCc2cc(=O)c3ccc(C)c(C)c3[nH]2)n[nH]1	2	·	·	0	·	·	·
CC(C)c1nnc(N2C(=O)c3oc4ccccc4c(=O)c3C2c2cccc(O)c2)s1 (stereo not given)	10	·	·	0	·	·	·
CS(=O)(=O)NC1CCN(Cc2ccccc2)CC1	-6	-9	-1	0	29	·	·
COc1ccc(C(=O)OC2=C(C(=O)c3ccccc3)N(C)S(=O)(=O)c3ccccc32)cc1OC	12	·	·	0	·	·	·
Cc1ccc(Cl)cc1NC(=O)c1cc(CN2CCCC2)on1	4	·	·	-1	·	·	·
O=C(Nc1ccccc1)OCCN1CCN(Cc2ccccc2)CCC1=O	-4	-6	-6	-1	4	·	·
COc1ccc(N2CCN(Cc3nc(N)nc(Nc4ccc(C)c(Cl)c4)n3)CC2)cc1	-4	-12	1	2	-10	·	·
CCOc1ccc(C2C(=O)N(C3CCCCCC3)CC(=O)N2CCc2ccc(OC)c(OC)c2)cc1OC (stereo not given)	-9	·	·	0	·	·	·
OCCC1CN(CCCc2ccccc2)CCN1Cc1ccc(F)cc1 (stereo not given)	-18	-32	-2	1	29	·	·
Cc1ccc(C)c(N2CCN(C(=O)Nc3cn(CC(C)C)c(=O)c4ccccc34)CC2)c1	-1	·	·	-1	·	·	·
COc1ccc(C)cc1NC(=O)NC(C)c1ccc2c(c1)OCO2 (stereo not given)	-22	-30	-3	65*	8	-5%	-6%
